In PubChem BioAssay:
Activity calls are given as the source filed them.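 Rule for the calls, unless noted: active = fluorescence slope after compound addition differing from the mean of all screened samples at 99.7% confidence, in either direction; inactive = the rest.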

Experiments:
[1] = inhibitors of TNFa-induced NFkB p65 translocation, primary screen, imaging, HUVEC, MLSMR starter and 10KST1 sets (AID 438;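 active = inhibition above 20% together with a positive visual image hit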;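 note: compound added about 3h40 before a 20 min TNFalpha stimulation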;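 for inhibition: signal is the nuclear over cytoplasmic p65 intensity ratio per well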); conditions: HUVEC TNFa-induced p65 nuclear translocation; cell count: measured here: nuclei count (cytotoxicity indicator), at 2.08 µM; inhibition: at 2 µM, stronger effect = higher value, 0% TNFa-plus-vehicle, 100% no-TNFa wells
[2] = reduction of polyQ htt aggregates in cells – imaging, exon1htt(103Q)mCFP cells, high-content imaging, primary screen (AID 483;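 active = visual image review flags a hit and inhibition of aggregation exceeds 20%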;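 note: compound exposure lasted 3 days before fixation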;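 for nuclei count: percent of the per-plate median nuclei count of sample wells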); conditions: exon1htt(103Q)mCFP cell line, aggregate imaging, at 2 µM; inhibition of aggregation: stronger effect = higher value; nuclei count: measured here: cell count, toxicity
[3] = endothelial E-selectin expression blockers – imaging, HUVEC, immunofluorescence, MLSMR starter and 10KST1 sets, primary screen (AID 487;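 active = visually confirmed hit in the image check and inhibition above 20%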;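 for inhibition: signal is fraction of cell area covered by stained E-selectin grains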;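 for nuclei count: 100% = median nuclei count of all wells on the same plate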); conditions: HUVEC TNFalpha-induced E-selectin immunofluorescence imaging, at 2 µM; inhibition: stronger effect = higher value; nuclei count: measured here: cell number, toxicity
[4] = target: Voltage-gated potassium channel subunit beta-2 (Rattus norvegicus) (UniProt P62483); experiment: inhibitors of rat Kvbeta2 reductase activity – biochemical, NADPH fluorescence, primary screen (AID 622;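 active = fluorescence slope higher than the sample average by over 3 SD, cut at about -0.22 in these data, passing the limit was not always enough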;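 note: slope of raw intensity against log time taken from 70 to 1610 s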); conditions: recombinant KvBeta, 4-cyanobenzaldehyde reduction, at 10 µM, stronger effect = higher value
Sequence of Voltage-gated potassium channel subunit beta-2 (Rattus norvegicus) (P62483 whole entry, looked up): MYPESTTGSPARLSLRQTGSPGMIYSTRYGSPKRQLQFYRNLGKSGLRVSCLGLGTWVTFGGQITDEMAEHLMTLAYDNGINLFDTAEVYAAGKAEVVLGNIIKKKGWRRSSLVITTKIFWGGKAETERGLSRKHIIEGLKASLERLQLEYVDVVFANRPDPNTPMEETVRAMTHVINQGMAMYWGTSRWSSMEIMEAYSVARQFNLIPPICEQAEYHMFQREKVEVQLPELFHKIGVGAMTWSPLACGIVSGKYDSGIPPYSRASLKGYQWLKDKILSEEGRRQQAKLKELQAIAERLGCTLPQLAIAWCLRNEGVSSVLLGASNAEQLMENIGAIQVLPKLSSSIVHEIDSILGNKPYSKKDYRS

[5] = target: Voltage-gated potassium channel subunit beta-2 (Rattus norvegicus) (UniProt P62483); experiment: enhancers of rat Kvbeta2 NADPH turnover – biochemical, NADPH fluorescence, primary screen (AID 623;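 active = NADPH fluorescence slope more negative than the mean of all samples by about 3 SD, 99.7% confidence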;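 note: fluorescence intensity change per second fitted from 20 to 320 s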); conditions: Recombinant KvBeta, NADPH fluorescence decrease slope, 10 min; at 10 µM; stronger effect = lower value
[6] = target: Alpha-2C adrenergic receptor (Homo sapiens) (UniProt P18825); experiment: compounds altering alpha2C-coupled GIRK flux – cell-based, HEK293 alpha2C/GIRK1/2, thallium flux, primary screen (AID 624); conditions: thallium flux BTC fluorescence, at 10 µM, actives lie on both sides;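 note: slope of fluorescence ratio to pre-addition baseline per second over 15 to 24 s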
Sequence of Alpha-2C adrenergic receptor (Homo sapiens) (P18825 whole entry, looked up): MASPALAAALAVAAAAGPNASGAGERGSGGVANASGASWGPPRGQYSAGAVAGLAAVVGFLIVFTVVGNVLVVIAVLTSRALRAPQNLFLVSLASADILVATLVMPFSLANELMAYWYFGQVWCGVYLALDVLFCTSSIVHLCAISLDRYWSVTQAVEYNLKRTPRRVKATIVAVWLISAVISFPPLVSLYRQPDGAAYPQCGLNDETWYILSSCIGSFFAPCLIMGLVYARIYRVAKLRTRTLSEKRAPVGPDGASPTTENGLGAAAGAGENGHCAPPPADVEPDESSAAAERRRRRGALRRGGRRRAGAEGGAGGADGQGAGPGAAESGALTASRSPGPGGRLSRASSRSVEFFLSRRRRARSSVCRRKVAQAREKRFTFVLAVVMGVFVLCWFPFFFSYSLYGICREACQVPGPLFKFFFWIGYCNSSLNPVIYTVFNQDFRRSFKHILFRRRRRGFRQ

[7] = blockers of RIG-like receptor reporter activation – cell-based, Sendai virus stimulus, luciferase, 10K MLSCN set, TLR/RLR signaling modifier project, primary screen (AID 602276;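 active = inhibition at or above 50% at 10 µM; inactive = inhibition below 50%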;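 note: firefly luciferase from ISG56 promoter only with Renilla not read in this screen; 0% = Sendai virus plus DMSO and 100% = medium plus DMSO without virus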); conditions: HEK293 RL24 IRF3 luciferase reporter, at 10 µM, stronger effect = higher value
[8] = TLR3 IRF3 reporter activation blockers – cell-based, poly I:C stimulus, luciferase, 10K MLSCN set, primary screen (AID 602277;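 active = inhibition of the reporter signal at or above 50%; inactive = inhibition below 50%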); conditions: HEK293-TLR3 RL24 IRF3 luciferase reporter, at 10 µM, stronger effect = higher value

| SMILES | cell count [1] | inhibition [1] | inhibition of aggregation [2] | nuclei count [2] [%] | inhibition [3] | nuclei count [3] [%] | fluorescence slope [4] | NADPH fluorescence slope [5] | slope [6] | inhibition [7] | inhibition [8] |
| --- | --- | --- | --- | --- | --- | --- | --- | --- | --- | --- | --- |
| COc1cccc(NS(=O)(=O)c2ccc3[nH]cc(C(=O)NC4CC4)c(=O)c3c2)c1 | 305 | 4% (inactive) | -2.9% (inactive) | 113 | -42.4% (inactive) | 126 | -0.603 (inactive) | -7e-05 (inactive) | 0.00731 (inactive) | 13.8% (inactive) | 32.8% (inactive) |
| Cc1ccc(-c2noc(CCC(=O)N3CCN(c4cccc(C(F)(F)F)c4)CC3)n2)cc1 | 647 | 7.6% (inactive) | -10.2% (inactive) | 95.8 | -36.9% (inactive) | 111 | -0.391 (inactive) | -5.4e-05 (inactive) | 0.00562 (inactive) | 9.01% (inactive) | 6.71% (inactive) |
| COc1ccc(-c2ccc(Nc3ccc(S(=O)(=O)N4CCCC4)cc3)nn2)cc1OC | 702 | -6.1% (inactive) | -4.9% (inactive) | 103 | -94.1% (inactive) | 109 | -0.601 (inactive) | -4.3e-05 (inactive) | 0.004 (inactive) | -5.55% (inactive) | -13.6% (inactive) |
| COc1ccccc1NCN1C(=O)CCC1=O | 710 | 5.4% (inactive) | -0.4% (inactive) | 97.3 | -32.2% (inactive) | 104 | -0.551 (inactive) | -2.5e-05 (inactive) | 0.00722 (inactive) | 13.3% (inactive) | 26.9% (inactive) |
| COc1cc2c(cc1OC)-c1nnc(-c3cccs3)n1C(C)(C)C2 | 814 | 1.2% (inactive) | -30.2% (inactive) | 106 | -58.9% (inactive) | 114 | -0.601 (inactive) | -1.8e-05 (inactive) | 0.00581 (inactive) | 6.77% (inactive) | 18.5% (inactive) |
| CCOC(=O)N1CCN(c2c(N3CCc4ccccc4C3)c(=O)c2=O)CC1 | 558 | 1.2% (inactive) | 13.2% (inactive) | 102 | -46.4% (inactive) | 122 | -0.538 (inactive) | -2.6e-05 (inactive) | 0.00721 (inactive) | 10.9% (inactive) | 16.4% (inactive) |
| COc1cc(C)c(N)cc1C(C)C | 422 | -5.6% (inactive) | 5.2% (inactive) | 81.4 | -41.7% (inactive) | 110 | -0.589 (inactive) | -1.8e-05 (inactive) | 0.00295 (inactive) | 12.9% (inactive) | 18.3% (inactive) |
| CC1CN(c2nc(-c3ccccc3)nc3ccccc23)CC(C)O1 (centres undefined) | 407 | -6% (inactive) | -1.5% (inactive) | 99.3 | -29.4% (inactive) | 114 | -0.333 (inactive) | -5.3e-05 (inactive) | 0.00612 (inactive) | 12% (inactive) | 22% (inactive) |
| CC(=O)c1c(C)[nH]c(C(=O)Nc2c(C)n(C)n(-c3ccccc3)c2=O)c1C | 418 | 2% (inactive) | -7.3% (inactive) | 112 | -137% (inactive) | 111 | -0.493 (inactive) | -2.7e-05 (inactive) | 0.00389 (inactive) | 17.1% (inactive) | 21.5% (inactive) |
| CCOC(=O)C(C)n1cnc2c(nnn2Cc2ccc(C)cc2)c1=O (centres undefined) | 618 | -3.7% (inactive) | 6% (inactive) | 91.7 | -1.8% (inactive) | 86.9 | -0.503 (inactive) | -0.000137 (inactive) | 0.00481 (inactive) | 16.6% (inactive) | 20.1% (inactive) |
| CCOC(=O)c1sc(NC(=O)CSc2n[nH]c(-c3ccccc3)n2)c(C#N)c1C | 634 | -4.4% (inactive) | -7.1% (inactive) | 94 | 106% (active) | 122 | -0.393 (inactive) | 2.8e-05 (inactive) | 0.00567 (inactive) | 7.86% (inactive) | -25.2% (inactive) |
| CCOC(=O)c1c(C)c(C(=O)NCCN2CCOCC2)c(C)n1C | 607 | -11.6% (inactive) | 13% (inactive) | 88.4 | 1.3% (inactive) | 103 | -0.496 (inactive) | -8.5e-05 (inactive) | 0.00563 (inactive) | 13.6% (inactive) | 22.1% (inactive) |
| O=C1CC(c2ccccc2)n2nc(NC(=O)c3ccccn3)nc2N1 (centres undefined) | 565 | 3.3% (inactive) | -11.8% (inactive) | 108 | 16.2% (inactive) | 106 | -0.605 (inactive) | -3.9e-05 (inactive) | 0.00587 (inactive) | 9.98% (inactive) | 27.1% (inactive) |
| CC1(CC(=O)O)C(=O)N=C2C=CC=CN21 (centres undefined) | 489 | -10.7% (inactive) | 17.4% (inactive) | 77.5 | 12.8% (inactive) | 97.8 | -0.318 (inactive) | 2.3e-05 (inactive) | 0.0089 (inactive) | 19.8% (inactive) | 22.1% (inactive) |
